Consider 90 compounds from PubChem BioAssay AID540333 (Southern Research Specialized Biocontainment Screening …, 2011).

Hit rate of the full screen: of about 10,000 compounds, about 320 (3.2%) were called active. Shown is part of a subset that was picked to be rich in actives. Values without a mark were called inactive. Rule as the data show it: active = CPE inhibition mostly above about 9.1% (no sharp cut-off); inactive = mostly below about 7.2%.

The nature of this assay: antivirals protecting cells from dengue CPE – CPE readout, HTS (AID 540333). The settings on record: Dengue virus CPE inhibition in host cells, at 20 µM; stronger effect = higher value.
`Clc1ccc(C2[C@H]3CN(CC4CCCCC4)[C@H](c4ccccc4)C34CC2(c2ccccc2)C4)cn1` (stereo not given in full): the CPE inhibition was 4.18%. Take `Cc1ccc(C2CC(=O)C=C(NCC(C)C)C2)cc1` (stereo not given): the CPE inhibition result is “inactive”. `COc1ccc2c(c1)[C@H]1[C@H](CO2)[C@H](c2ccccc2)[C@]2(C)C(=O)Nc3cc(OC)c(OC)cc3C(=O)N12`: the CPE inhibition is 2%.

With `Cc1ccc(Nc2ccc(C(=O)NCCc3ccccc3)cn2)cc1`, the CPE inhibition was 0.525%. As for `COc1ccc([C@H]2CC(=O)C=C(c3ccccc3)C2)cc1`, the CPE inhibition is 3.05%. As for `COc1ccc(/C=C/C(=O)c2cc(F)ccc2OC(=O)c2ccccc2C)cc1OC`, the entry is “inactive”; as for `O=C(COC(=O)c1ccccc1-c1nc2ccccc2s1)NC1CCS(=O)(=O)C1` (stereo not given), “inactive”; as for `CC(=O)Nc1sc(C)c(C)c1C(=O)OCC(=O)N(CC(C)C)C1CCS(=O)(=O)C1` (stereo not given), 1.31%. The result for `CCCCNc1c(-c2cccc(-c3ccc(OC)cc3)c2)nc2cc(C)ccn12` reads “inactive”; that for `NS(=O)(=O)c1cccc(NC(=O)CSc2ncc(C(F)(F)F)cc2Cl)c1`, 3.56%.

Turning to `Cc1cccn2c(=O)c(/C=C(\C#N)C(=O)NC3CCS(=O)(=O)C3)c(N3CCC(C(N)=O)CC3)nc12` (stereo not given), the CPE inhibition was 0.15%. As for `Cc1cccc(-n2c(C)cc(/C=C3/C(=N)N4C(c5ccccc5)=CSC4=NC3=O)c2C)c1`, the figure is 5.77%; as for `CC[C@@]12C(=O)N(c3cccc(Cl)c3)C(=O)N1[C@H](c1ccc(Br)cc1)[C@@H]1C(=O)N(C(C)(C)C)C(=O)[C@@H]12`, 23.6% (active). The result for `CC(NC(=O)/C(C#N)=C/c1cn(-c2ccccc2)nc1-c1ccc(F)cc1)c1ccccc1` (stereo not given) reads 8.04% (active); that for `O=C1c2ccccc2C(=O)c2c1cccc2N1CCCC1`, 0.885%. As for `C=C(C)C1CC=C(C)/C(=N/NC(=O)c2cccc([N+](=O)[O-])c2)C1` (stereo not given), the CPE inhibition entry is “inactive”. Take `CC1CCC(=O)N(CCSc2ccccc2)CC1` (stereo not given): the CPE inhibition was 0.29%. As for `COC(=O)c1ccc(NC(=O)CSC2=NCCN2)cc1`, the figure is 0.235%; as for `COc1ccc(NS(=O)(=O)c2ccc(C)c(NC(=O)NC3CCCCC3)c2)cc1`, 7.27% (active); as for `CC(=O)c1ccc(N(C(=O)Cn2nnc(-c3ccccc3)n2)C(C(=O)NC2CCCCC2)c2ccccn2)cc1` (stereo not given), 4.29%. As for `O=C(/C=C/c1ccc(Cl)cc1Cl)N(Cc1ccccc1)C1CCS(=O)(=O)C1` (stereo not given), the figure is 38.5% (active); as for `CCOC(=O)N1CCC(N2Cc3cccc(C(=O)N4CC(C)CC(C)C4)c3C2=O)CC1` (stereo not given), “inactive”; as for `Cc1nnc(SCc2cc(=O)oc3ccc4ccccc4c23)n1Cc1ccccc1`, “inactive”.

On to `CCn1cc(Cl)c(C(=O)N2N=C(c3ccc4ccccc4c3)CC2c2ccccc2O)n1` (stereo not given), for which the CPE inhibition was 10% (active).

With `COC(=O)c1ccc(Oc2c(Cl)cccc2[N+](=O)[O-])cc1`, the CPE inhibition was 0.625%. Take `COC(C(=O)Nc1ccc(S(=O)(=O)Nc2cccc3ccccc23)cc1)c1ccccc1` (stereo not given): the CPE inhibition was 5.08%. Consider `NNc1nc(-c2ccccc2)nc2sc3c(c12)CCCC3`, for which the CPE inhibition entry was “inactive”. As for `CC1(OC(=O)C2CCCC2)C(=O)C=C2C=C3CCCCN3C=C2C1=O` (stereo not given), the entry is “inactive”. The result for `Cc1cccc(C)c1-n1c(SCC(=O)N2CC(=O)Nc3ccccc32)nc2ccccc2c1=O` reads 1.7%; that for `O=C(Nc1cc(Cl)cc(Cl)c1)C(c1ccccc1)N1CCCCC1` (stereo not given), 3.29%; that for `Cc1c(C)c2ccc(OS(C)(=O)=O)cc2oc1=O`, 0.305%.

`COc1cc2c(cc1OC)CN(c1nc(CN3CCOCC3)nc3sc4c(c13)CCC(C)C4)CC2` (stereo not given): the CPE inhibition result is “inactive”.

Regarding `COc1ccc2c(c1)OC[C@H]1[C@H]2N2C(=O)CN(Cc3ccc(F)cc3)C(=O)[C@@]2(C)[C@H]1c1ccccc1`, the CPE inhibition is 12.2% (active). The result for `O=C(COC(=O)c1oc2ccccc2c1COc1ccccc1)NCCN1C(=O)CSC1=O` reads 1.47%; that for `CCN(CC)S(=O)(=O)c1ccc(C)c(NC(=S)NNC(=O)C2CC2)c1`, 0.73%.

For the compound `COC(=O)c1ccc(COc2cccc3c2CCN(Cc2cccc(C)c2)C3=O)o1`, the CPE inhibition was 0.825%. For `O=[N+]([O-])c1ccc(-c2nnc(-c3ccccc3)c(NCCCO)n2)cc1`, the CPE inhibition result was “inactive”. With `S=C1NCCOCCNC(=S)NCCOCCOCCOCCN1`, the CPE inhibition result is “inactive”.

In the case of `CC(C)c1ccccc1NC(=O)COC(=O)Cc1c[nH]c2ccccc12`, the CPE inhibition entry is “inactive”. With `O=C(NNC(=S)NCc1ccccc1)c1ccc(OC(F)F)cc1`, the CPE inhibition was 0.96%. `N#C/C(=C\c1cn(Cc2cccc(F)c2)c2ccccc12)C(=O)NCc1ccco1`: the CPE inhibition is 0.23%. As for `COC(=O)[C@H]1[C@H](CCc2ccccc2)NC(=O)N(Cc2ccccc2)[C@@H]1C`, the entry is “inactive”; as for `Cc1cccc(OCCC(=O)Nc2ccc(C)c(S(=O)(=O)N3CCCCC3)c2)c1`, 16.7% (active); as for `O=C(/C=C/c1ccc(-c2ccccc2[N+](=O)[O-])o1)c1ccccc1`, 3.25%.

Consider `Cc1ccc(S(=O)(=O)N(C)Cc2ccc(C(=O)N/N=C/c3ccc(OC(F)F)cc3OC(F)F)cc2)cc1`, for which the CPE inhibition is 2.12%. On to `COc1ccccc1OCCn1cc(/C=C(\C#N)C(=O)NCc2cccs2)c2ccccc21`, for which the CPE inhibition is 2.51%.

On to `O=C(OC(C(=O)Nc1ccc(Cl)cc1C(F)(F)F)c1ccccc1)c1c(Cl)cccc1Cl` (stereo not given), for which the CPE inhibition was 21.7% (active). For the compound `O=C(COc1ccccc1[N+](=O)[O-])N/N=C/c1cccs1`, the CPE inhibition entry was “inactive”. The result for `Cc1c(NC(=O)/C(C#N)=C/c2ccc(-c3ccccc3Cl)o2)c(=O)n(-c2ccccc2)n1C` reads 3.41%; that for `Cc1ccc(-c2nc(N)sc2CC(=O)OCC(=O)NCC2CCCO2)cc1` (stereo not given), “inactive”. As for `COCCCN(C(=S)Nc1cc(Cl)cc(Cl)c1)C(C)c1ccncc1` (stereo not given), the figure is 16.4% (active); as for `O=C(Nc1cccc2nsnc12)c1cccnc1Cl`, “inactive”; as for `CCOC(=O)[C@H]1[C@H]2COc3ccccc3[C@@H]2N2C(=O)c3ccc(C)cc3NC(=O)[C@@]12C`, “inactive”. `Cc1ccc(NC(=O)c2cnccn2)cc1S(=O)(=O)N(C)C`: the CPE inhibition is 1.06%. On to `CCCCCC(=O)Nc1nc(C)c(-c2csc(Nc3cc(Cl)ccc3C)n2)s1`, for which the CPE inhibition result was “inactive”. `Cc1ccc(-n2nc(C)c(C3(O)C(=O)N(C(C)C)c4ccccc43)c2N)cc1` (stereo not given): the CPE inhibition entry was “inactive”. On to `CC(C)Oc1cccc(C(=O)NC(=S)NCc2cccnc2)c1`, for which the CPE inhibition was 2.73%. The result for `COc1ccc(-c2csc3ncnc(Oc4ccc5c(C)cc(=O)oc5c4)c23)cc1` reads “inactive”; that for `Cc1c(Cl)cccc1NC(=S)NCc1cccn1C`, 0.255%. Regarding `COc1ccc(/C=N/N2CCN(C3c4ccccc4-c4ccccc43)CC2)cc1OC`, the CPE inhibition is 0.5%. In the case of `CC(C)(C)NC(=O)COC(=O)c1ccccc1Nc1ccc(SC(F)F)cc1`, the CPE inhibition was 16.6% (active). For `O=C(NC(=S)NCC1CCCO1)c1cccs1` (stereo not given), the CPE inhibition entry is “inactive”. The result for `C[C@H](NS(=O)(=O)c1ccc(Cl)cc1)C(=O)OCC(=O)NC(=O)Nc1ccc2c(c1)OCCO2` reads 0.475%; that for `O=Cc1ccc(OC2OCCOC2Oc2ccc(C=O)cc2)cc1` (stereo not given), 15.4% (active). For the compound `COc1ccc(CN2C(=O)C(Cc3ccccc3)Nc3ncnc(N4CCCCC4)c32)cc1` (stereo not given), the CPE inhibition is 2.1%.

Turning to `CCn1c(SCC(=O)N/N=C/c2c[nH]c3ccccc23)nnc1-c1ccc(C(C)(C)C)cc1`, the CPE inhibition is 14.2% (active). The result for `CCCCn1c(N)c(NCCC)c(=O)[nH]c1=O` reads “inactive”; that for `O=C(O)CCCCCN1C(=O)/C(=C\c2ccncc2)SC1=S`, 14.8% (active). Turning to `O=C(COC(=O)CNS(=O)(=O)c1cccc(Br)c1)Nc1ccccc1Sc1ccccc1`, the CPE inhibition result is “inactive”. Turning to `CCCN(CC(=O)Nc1ccc(F)c(F)c1F)CC(=O)Nc1c(Cl)cccc1Cl`, the CPE inhibition was 1.15%. On to `CC(=O)Oc1ccccc1C1=NN(C(=O)/C=C/c2ccccc2)C(c2ccccc2)C1` (stereo not given), for which the CPE inhibition was 8.09%. Turning to `O=C1[C@@H]2[C@@H]3C[C@@H]([C@H]4ON=C(c5ccc(Cl)cc5Cl)[C@@H]34)[C@@H]2C(=O)N1C1CCCCC1`, the CPE inhibition is 14.8% (active). As for `CC(C)(C)c1nnc(N/N=C/c2ccc(Br)cc2)n(N)c1=O`, the CPE inhibition was 27.6% (active). As for `COC(=O)c1c(NC(=O)C2C3CCC(O3)C2C(=O)O)sc2c1CCCCCC2` (stereo not given), the CPE inhibition is 0.645%.

In the case of `CC(C)(C)OC(=O)N[C@H](C(=O)OC(C)(C)C)c1ccc2ccccc2c1`, the CPE inhibition was 0.425%. As to `O=C(C[n+]1cc(-c2ccc(Cl)cc2)n2c1CCC2)N1c2ccccc2Sc2ccccc21`, the CPE inhibition was 2.13%. The result for `Cn1cc([N+](=O)[O-])c(C(=O)N/N=C/c2ccc([N+](=O)[O-])cc2)n1` reads 0.11%. The result for `CC1=NN(c2ccccc2)C(=O)/C1=C\c1cc(C)n(-c2ccccc2)c1C` reads 1.6%; that for `CN(C)c1ccc(P(=O)(Nc2ccccc2)N2CCOCC2)c(NC(=O)c2cccs2)c1` (stereo not given), 2.15%; that for `CCn1cc(/C=C/C(=O)Nc2ccn(Cc3c(F)c(F)cc(F)c3F)n2)cn1`, “inactive”. With `CCCCNc1c(-c2cccc(SC(C)CC)c2)nc2ccc(Cl)cn12` (stereo not given), the CPE inhibition was 1.45%.

On to `CCOc1cc(/C=N/NC(=O)CSc2nncn2C)ccc1OC(=O)c1ccc(Cl)cc1`, for which the CPE inhibition is 1.75%.

For the compound `CNC(=S)Nc1cc(Cl)ccc1Oc1ccccc1`, the CPE inhibition is 0.98%. The result for `CCN1C(=O)S/C(=C/c2ccc(Sc3nc4ccccc4[nH]3)o2)C1=O` reads 7.23%. As for `O=C(CNc1cc(S(=O)(=O)N2CCCC2)ccc1OCC(F)(F)F)Nc1cccc(C(F)(F)F)c1`, the CPE inhibition is 15.3% (active).

Take `Cc1cccc(N2CCN(C(=S)NCc3ccco3)CC2)c1C`: the CPE inhibition is 0.45%.

As to `O=S(=O)(Nc1ccc2ccccc2c1)c1ccccc1`, the CPE inhibition entry was “inactive”. Take `Cc1nc2ccccc2c(-c2ccccc2)c1CC(=O)O`: the CPE inhibition is 0.655%. As for `COc1ccc(CCNC(=O)COc2ccc(S(=O)(=O)NC3CCCCC3)cc2Cl)cc1OC`, the figure is 2.27%; as for `COc1cc(OC)cc(-c2c(-c3cccs3)c3cc(-c4ccc5[nH]ccc5c4)ccc3n2C)c1`, 4.79%.
